Several values for one entry are separate records, joined by “and”; a condition that tells them apart may be missing. Equal entries are not always repeated. Results filed as inconclusive are left out. Activity calls are given as the source filed them. Unless noted, the call rests on the fitted dose curve; in most records, active means well fitted curve in the direction sought with a large enough effect; inconclusive means small, poorly fitted or top-dose-only effect, or another doubt; inactive means no such curve, though single readings can be large; an effect the other way counts as inactive or inconclusive.
Experiments:
[1] = Cell Viability - BJ (AID 421; calls by dose curve;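 further: potency means the concentration at half of the fitted maximal effect; cells exposed to compound for 40 hours at 37 °C before readout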); settings: BJ fibroblast viability, qHTS
Procedure, shortened: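 Luminescent ATP signal (CellTiter-Glo, 20 min at room temperature) served as the read-out of viable BJ cells after 40 hours of compound treatment. Responses were scaled between DMSO and 100 uM tamoxifen, and AC50 values were obtained by Hill modeling.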

[2] = Cell Viability - HepG2 (AID 433; calls by dose curve;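 further: potency means the concentration at half of the fitted maximal effect; potency for ATP loss meaning cytotoxicity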); settings: qHTS
Procedure, shortened: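 In this qHTS format, a 40 h, 37 °C compound incubation of HepG2 cells in complete medium precedes a 20 min CellTiter-Glo step at room temperature. Tamoxifen and doxorubicin serve as positive controls; Hill-equation fits yield AC50.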

[3] = molecular target: Mitogen-activated protein kinase 10 (Mus musculus) (UniProt Q61831); experiment: JNK3 AlphaScreen Assay (AID 530; active means well fitted curve in either direction with a large enough effect, not every such curve was filed as active;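 further: kinase came from lysate of stimulated human HepG2 cells; signal reports phosphorylation of biotinylated GST-cJun 1-79 at Ser73 with 10 µM ATP; on the % scale 0 is the no-effect control and ±100 the full control effect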); settings: JNK3 lysate, c-Jun phosphorylation; series mostly up to 11.4 µM
Procedure, shortened: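 Biotinylated GST-cJun(1-79) served as substrate for JNK3 in HepG2 lysates stimulated with IL-1beta and TNF-alpha. ATP was 10 uM final, pH 7.6. Ser73 phosphorylation was quantified by AlphaScreen (680 nm excitation).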

[4] = Cell Viability - N2a (AID 540); settings: N2a mouse neuroblastoma cell viability; activity change, negative = cytotoxicity: at 92.2 µM (top of the series);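 further: plate controls were DMSO alone for no effect and tamoxifen control for full effect; nearly all actives have a fitted effect of over 45% in size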
Procedure, shortened: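 In this qHTS cytotoxicity screen, ATP-dependent luciferase luminescence reports viable N2a cells after a 40 hr compound exposure in complete culture medium. Potencies are AC50 values from standard Hill equation fits.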

[5] = Cell Viability - H-4-II-E (AID 543); settings: H-4-II-E rat hepatoma viability; series mostly up to 92.2 µM; further: on the % scale 0 is the no-effect control and ±100 the full control effect; nearly all actives have a fitted effect of over 35% in size
Procedure, shortened: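 AC50 from Hill-modelled qHTS concentration-response curves. H-4-II-E rat hepatoma cells in complete medium, 40 hr exposure at 37 °C, viability by CellTiter-Glo ATP luminescence.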

[6] = MultiTox-Fluor Cytotoxicity Assay - LYMP1-002 - Live Cells (AID 955); settings: LYMP1-002 lymphoblastoid live-cell protease fluorescence viability; series mostly up to 46.1 µM;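 further: cells exposed to compound for 16 hours; on the % scale 0 is the no-effect control and ±100 the full control effect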
Procedure, shortened: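 In this qHTS viability format, lymphoblastoid cells (LYMP1-002, human) received compound for 16 hr at 37 C. Fluorogenic GF-AFC cleavage by viable cells was detected at 405/510 nm after 1 h at room temperature.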

[7] = MultiTox-Fluor Cytotoxicity Assay - LYMP1-002 - Dead Cells (AID 960); settings: LYMP1-002 lymphoblastoid cells, dead-cell protease fluorescence; series mostly up to 46.1 µM; further: nearly all actives have a fitted effect of over 60% in size; further: potency means the concentration at half of the fitted maximal effect
Procedure, shortened: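 Concentration-dependent increases in membrane-leaked protease activity are quantified in LYMP1-002 cells after 16 hr treatment; values are normalized against DMSO and tetraoctylammonium bromide (15 uM) controls and AC50 derived by Hill modeling.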

[8] = Cell Viability - LYMP1-003 - Assay at 40 hr (AID 964); settings: LYMP1-003 lymphoblastoid viability; series mostly up to 92.2 µM; further: on the % scale 0 is the no-effect control and ±100 the full control effect; nearly all actives have a fitted effect of over 60% in size
Procedure, shortened: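 Acute toxicity is scored as a concentration-dependent loss of intracellular ATP in LYMP1-003 cells (2500/well, complete medium) after 40 hr at 37 C, measured by CellTiter-Glo luminescence; AC50 values derive from standard Hill modelling.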

[9] = Cell Viability - LYMP2-013 (AID 970); settings: LYMP2-013 lymphoblastoid cells viability; series mostly up to 92.2 µM;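 further: cells exposed to compound for 24 h at 37 °C; nearly all actives have a fitted effect of over 55% in size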; further: potency means the concentration at half of the fitted maximal effect
Procedure, shortened: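 In complete culture medium, human lymphoblastoid cells were dosed for 24 hr at 37 C, with tetraoctylammonium bromide (6.4pM to 92 uM) as positive control. Viability reflects luciferase-based ATP signal; AC50 derived from concentration-response curves.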

[10] = Cell Viability - LYMP2-002 (AID 977); settings: LYMP2-002 lymphoblastoid cell viability, qHTS; series mostly up to 92.2 µM;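 further: compound exposure lasted 24 h at 37 °C; plate controls were DMSO only for no effect and 92 µM tetraoctylammonium bromide for full effect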
Procedure, shortened: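 In this qHTS viability screen, 2500 human lymphoblastoid cells per well receive compound for 24 hr at 37 C, and luciferase-based ATP luminescence gives the viability signal. Tetraoctylammonium bromide serves as positive control.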

[11] = Cell Viability - LYMP2-016 (AID 984); settings: LYMP2-016 lymphoblastoid cell viability, qHTS; series mostly up to 92.2 µM;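 further: cells exposed to compound for 24 hours at 37 °C; on the % scale 0 is the no-effect control and ±100 the full control effect; nearly all actives have a fitted effect of over 55% in size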
Procedure, shortened: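 Concentration-dependent ATP depletion measured in LYMP2-016 lymphoblastoid cells, 24 h, 37 C; luciferase-based luminescent detection; Hill-equation AC50.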

[12] = Cell Viability - LYMP2-018 (AID 985); settings: LYMP2-018 lymphoblastoid cells, viability (qHTS); series mostly up to 92.2 µM; further: nearly all actives have a fitted effect of over 50% in size; further: potency means the concentration at half of the fitted maximal effect;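 on activity change, negative = cytotoxicity: plate controls were DMSO only for no effect and tetraoctylammonium bromide at 92 µM for full effect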
Procedure, shortened: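 In this qHTS viability assay, cells are treated for 24 hr and cellular ATP is quantified by luciferase-based luminescence, with tetraoctylammonium bromide as positive control.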

[13] = Cell Viability - LYMP2-020 (AID 986); settings: series mostly up to 92.2 µM;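 further: cells exposed to compound for 24 h at 37 °C; nearly all actives have a fitted effect of over 55% in size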; further: potency means the concentration at half of the fitted maximal effect
Procedure, shortened: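 Cells at 2500 per well receive a 24 hr compound exposure at 37 C. Viability is measured as ATP-dependent luciferase luminescence, with AC50 modeled from qHTS concentration-response curves.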

[14] = qHTS assay for small molecule antagonists of retinoid X receptor alpha signaling (AID 588546; active means well fitted inhibition curve with a large enough effect in the signal ratio, with a control signal flat, not every such curve was filed as active; the % refers to the signal ratio;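 further: cells stimulated with 9-cis-retinoic acid as agonist; on the % scale 0 is the no-effect control and ±100 the full control effect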); settings: HEK293T RXRa-UAS-bla, beta-lactamase ratio, antagonist mode; measured here: W530 green channel, cytotoxicity proxy
Procedure, shortened: (§1)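 Beta-lactamase reporter inhibition, read as CCF4 fluorescence ratio (ex 405, em 460/530 nm) after 2 h at RT. HEK293T UAS-bla cells, 2500/well, were stimulated with 9-cis-RA at 500 or 100 nM final alongside test compound for 18 h at 37 C.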

[15] = molecular target: Retinoic acid receptor RXR-alpha (Homo sapiens) (UniProt P19793); experiment: as above; settings: HEK293T RXRa-UAS-bla, beta-lactamase ratio, antagonist mode
Retinoic acid receptor RXR-alpha (Homo sapiens), sequence (P19793 whole entry, looked up): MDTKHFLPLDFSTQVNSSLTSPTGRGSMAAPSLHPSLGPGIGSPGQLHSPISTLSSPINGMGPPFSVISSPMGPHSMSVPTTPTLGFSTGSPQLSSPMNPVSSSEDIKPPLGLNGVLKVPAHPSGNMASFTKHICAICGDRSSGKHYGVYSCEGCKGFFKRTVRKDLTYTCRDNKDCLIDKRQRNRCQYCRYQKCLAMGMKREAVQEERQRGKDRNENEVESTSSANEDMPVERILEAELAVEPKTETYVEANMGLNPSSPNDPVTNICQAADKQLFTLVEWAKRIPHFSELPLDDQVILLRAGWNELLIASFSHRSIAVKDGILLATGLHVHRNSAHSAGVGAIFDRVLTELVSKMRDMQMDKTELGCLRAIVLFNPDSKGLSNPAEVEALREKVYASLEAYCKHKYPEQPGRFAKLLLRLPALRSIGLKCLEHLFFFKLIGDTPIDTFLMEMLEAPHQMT
Procedure, shortened: as §1

[16] = molecular target: Thyroid hormone receptor beta (Homo sapiens) (UniProt P10828); experiment: qHTS assay for small molecule antagonists of thyroid hormone receptor beta signaling (AID 588547; active means well fitted inhibition curve with a large enough effect in the signal ratio, with a control signal flat, not every such curve was filed as active; the % refers to the signal ratio;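 further: cells stimulated with 0.4 nM T3 agonist during compound exposure; on the % scale 0 is the no-effect control and ±100 the full control effect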); settings: TR-UAS-bla HEK293, beta-lactamase ratio, antagonist mode, 18 h
Thyroid hormone receptor beta (Homo sapiens), sequence (P10828 whole entry, looked up): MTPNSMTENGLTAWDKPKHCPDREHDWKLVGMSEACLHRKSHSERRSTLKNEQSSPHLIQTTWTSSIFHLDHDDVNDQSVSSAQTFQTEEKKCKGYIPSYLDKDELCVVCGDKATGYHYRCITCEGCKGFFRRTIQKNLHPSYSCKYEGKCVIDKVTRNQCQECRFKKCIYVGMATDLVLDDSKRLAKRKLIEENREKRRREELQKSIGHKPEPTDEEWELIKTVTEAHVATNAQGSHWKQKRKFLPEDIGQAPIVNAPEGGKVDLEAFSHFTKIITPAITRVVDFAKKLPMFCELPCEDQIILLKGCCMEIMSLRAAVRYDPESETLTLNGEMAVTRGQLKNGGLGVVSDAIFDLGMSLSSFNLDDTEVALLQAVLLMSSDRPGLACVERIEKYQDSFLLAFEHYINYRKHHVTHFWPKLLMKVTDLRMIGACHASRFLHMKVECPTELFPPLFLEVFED
Procedure, shortened: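 TR-UAS-bla GripTite HEK293 cells in 2% charcoal/dextran FBS medium were preincubated 4 h at 37 C, given compound (0.59 nM to 92 uM) plus 0.4 nM T3 (final) for 18 h, then CCF4 for 2 h at RT; Hill fit gave IC50.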

[17] = qHTS assay for environmental chemicals that activate the Aryl hydrocarbon Receptor (AhR) signaling pathway (AID 651777); settings: 1A2-DRE human hepatoma cells, luciferase, 24 h; activation: stronger effect = higher value; further: nearly all actives have a fitted effect of over 15% in size; further: potency means the concentration at half of the fitted maximal effect; on activation: % of control where 0% means no effect
Procedure, shortened: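 1A2-DRE human hepatoma reporter line; 1,200 cells/well; cmpd or DMSO 24 h, 37 C/5% CO2; One-Glo 30 min RT; luciferase lum.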

[18] = molecular target: Nuclear receptor subfamily 1 group I member 2 (Rattus norvegicus) (UniProt Q9R1A7); experiment: qHTS assay for small molecule activators of the rat pregnane X receptor (rPXR) signaling pathway (AID 651751; call rule not given here; further: 0% is about no effect); settings: rPXR reporter cells, luciferase (One-Glo), 24 h
Nuclear receptor subfamily 1 group I member 2 (Rattus norvegicus), sequence (Q9R1A7 whole entry, looked up): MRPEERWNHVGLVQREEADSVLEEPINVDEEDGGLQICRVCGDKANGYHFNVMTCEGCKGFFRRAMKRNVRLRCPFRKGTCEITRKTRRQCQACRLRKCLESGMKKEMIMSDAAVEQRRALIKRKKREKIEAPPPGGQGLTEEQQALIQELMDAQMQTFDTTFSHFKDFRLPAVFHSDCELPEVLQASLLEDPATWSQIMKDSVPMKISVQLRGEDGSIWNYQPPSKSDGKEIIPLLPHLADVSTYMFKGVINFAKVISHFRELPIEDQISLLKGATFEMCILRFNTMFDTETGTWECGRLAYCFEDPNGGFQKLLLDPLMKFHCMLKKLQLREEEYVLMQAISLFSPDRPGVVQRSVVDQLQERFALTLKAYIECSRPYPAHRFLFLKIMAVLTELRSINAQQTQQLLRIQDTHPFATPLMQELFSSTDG

[19] = Cell Viability - LYMP2-004 (AID 966); settings: LYMP2-004 lymphoblastoid cell viability, qHTS; series mostly up to 92.2 µM;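 further: cells exposed to compound for 24 h; nearly all actives have a fitted effect of over 65% in size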; further: potency means the concentration at half of the fitted maximal effect;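 on activity change, negative = cytotoxicity: plate controls were DMSO only for no effect and tetraoctylammonium bromide control for full effect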
Procedure, shortened: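 Viable-cell number estimated from ATP luminescence (CellTiter-Glo) in 2500 human lymphoblastoid cells/well after 24 hr at 37 C with compound. AC50 fitted to the standard Hill equation.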

[20] = Cell Viability - LYMP2-022 (AID 987); settings: LYMP2-022 lymphoblastoid cell viability; series mostly up to 92.2 µM; further: nearly all actives have a fitted effect of over 55% in size; further: potency means the concentration at half of the fitted maximal effect
Procedure, shortened: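 In this qHTS cytotoxicity screen, compound titrations were incubated 24 hr at 37 C with human lymphoblastoid cells in complete medium. Luciferase-based ATP luminescence provided the viability signal.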

C=C(C#N)C(=O)OCC
-6.72%: max response [14]
inactive: Potency [1] > 92 µM | Potency [2] > 92 µM | Potency [3] | activity change, negative = cytotoxicity [4] -3.66% | Potency [5] | outcome [6] | Potency [7] | Potency [8] | Potency [9] | Potency [10] | Potency [11] | Potency [12] | Potency [13] | max response [15] 9.58% | activity change % (negative = inhibition) [16] 4.82% | activation [17] -0.801% | max response [18] -1.42%

CCCCC(CC)COC(=O)COc1ccc(Cl)cc1Cl (configuration not stated)
inactive: Potency [1] > 92 µM | Potency [2] > 92 µM | activity change, negative = cytotoxicity [4] 1.51% | Potency [5] | outcome [6] | Potency [7] | Potency [8] | Potency [19] | Potency [9] | Potency [10] | Potency [11] | Potency [12] | Potency [13] | Potency [20] | max response [15] 18.5% and 4.05% | activity change % (negative = inhibition) [16] -2.67% and 4.45% | activation [17] 0.535% and 1.47% | max response [18] -0.582% and 1.82%
0.541% and -5.28%: max response [14]

Cc1ccc2ccc3cccc4ccc1c2c34
inactive: Potency [1] > 92 µM | Potency [2] > 92 µM | activity change, negative = cytotoxicity [4] -16.7% | Potency [5] | outcome [6] | Potency [8] | Potency [19] | Potency [9] | Potency [10] | Potency [11] | Potency [12] | Potency [13] | Potency [20] | max response [15] -1.11% | activity change % (negative = inhibition) [16] 1.52% | activation [17] 5.12% | max response [18] 10%
-6.82%: max response [14]

Cc1ccc(O)c(N)c1
inactive: Potency [1] > 92 µM | Potency [2] > 92 µM | Potency [3] | outcome [6] | Potency [7] | Potency [10] | max response [15] 11.9% | activity change % (negative = inhibition) [16] -10.8% | max response [18] 12.1%
-2.88%: max response [14]
active: Potency [9] 79.4 µM | Potency [13] 50.1 µM | Potency [20] 39.8 µM | Potency [17] 50.1 µM

O=[N+]([O-])c1cc(Cl)c(Cl)c(Cl)c1Cl
active: Potency [7] 25.1 µM
inactive: Potency [1] > 92 µM | Potency [2] > 92 µM | Potency [3] | activity change, negative = cytotoxicity [4] -28% | outcome [6] | Potency [10] | Potency [11] | max response [15] -21.8% | activity change % (negative = inhibition) [16] 1.99% | activation [17] -0.451% | max response [18] 0.233%
11.9%: max response [14]

NC(=O)Nc1nc2ccccc2[nH]1
inactive: Potency [1] > 92 µM | Potency [2] > 92 µM | Potency [3] | activity change, negative = cytotoxicity [4] -4.08% | Potency [5] | outcome [6] | Potency [8] | Potency [19] | Potency [9] | Potency [10] | Potency [11] | Potency [12] | Potency [13] | Potency [20] | max response [15] 1.58% | activity change % (negative = inhibition) [16] -13.1% | activation [17] 5.33% | max response [18] -2.46%
-1.95%: max response [14]

O=[N+]([O-])c1ccc(F)cc1F
-4.17%: max response [14]
inactive: Potency [1] > 92 µM | Potency [2] > 92 µM | Potency [3] | activity change, negative = cytotoxicity [4] -8.79% | Potency [5] | outcome [6] | Potency [7] | Potency [8] | Potency [19] | Potency [9] | Potency [10] | Potency [11] | Potency [12] | max response [15] 10.7% | activity change % (negative = inhibition) [16] 0.277% | activation [17] 0.688% | max response [18] 0.993%

Clc1nc2ccccc2nc1Cl
inactive: Potency [1] > 92 µM | Potency [2] > 92 µM | Potency [3] | activity change, negative = cytotoxicity [4] -7.43% | Potency [5] | outcome [6] | Potency [7] | Potency [8] | Potency [19] | Potency [10] | Potency [11] | Potency [12] | max response [15] 31% | activity change % (negative = inhibition) [16] -2.15% | activation [17] 0.0222%
-14.8%: max response [14]

Oc1ccc(O)c2c(O)cccc12
inactive: Potency [1] > 92 µM | Potency [2] > 92 µM | Potency [3] | activity change, negative = cytotoxicity [4] -30.1% | outcome [6] | Potency [7] | Potency [8] | max response [15] -1.49% | activity change % (negative = inhibition) [16] -24.9% | max response [18] 1.1%
-12.8%: max response [14]
active: Potency [19] 50.1 µM | Potency [12] 50.1 µM | Potency [20] 50.1 µM

CC(C)S
0.793%: max response [14]
inactive: Potency [1] > 92 µM | Potency [2] > 92 µM | activity change, negative = cytotoxicity [4] -5.34% | Potency [5] | outcome [6] | Potency [7] | Potency [8] | Potency [19] | Potency [9] | Potency [10] | Potency [11] | Potency [12] | Potency [13] | Potency [20] | max response [15] 1.63% | activity change % (negative = inhibition) [16] 11.8% | activation [17] -2.58% | max response [18] -6.45%

O=C(O)c1ccc([N+](=O)[O-])cc1
inactive: Potency [1] > 92 µM | Potency [2] > 92 µM | Potency [3] | activity change, negative = cytotoxicity [4] 9.32% | Potency [5] | outcome [6] | Potency [7] | Potency [8] | Potency [19] | Potency [9] | Potency [10] | Potency [11] | Potency [12] | Potency [13] | Potency [20] | max response [15] 3.05% and 5.55% | activity change % (negative = inhibition) [16] -4.73% | activation [17] 0.333% and 2.14% | max response [18] -2.43% and -1.7%
-8.75% and -3.59%: max response [14]

NC(=O)c1ccc([N+](=O)[O-])cc1
inactive: Potency [1] > 92 µM | Potency [2] > 92 µM | activity change, negative = cytotoxicity [4] 4.68% | Potency [5] | outcome [6] | Potency [7] | Potency [8] | Potency [19] | Potency [9] | Potency [10] | Potency [11] | Potency [12] | Potency [13] | Potency [20] | max response [15] -5.31% | activity change % (negative = inhibition) [16] -17.4% | activation [17] -1.24% | max response [18] -2.18%
-6.07%: max response [14]
